# Key:
# [1] = molecular target: Actin-related protein 2/3 complex subunit 3 (UniProt O15145); assay: cross-link between two proteins; co-fractionation; cross-linking mass spectrometry
# [2] = molecular target: Actin-related protein 2/3 complex subunit 4 (UniProt P59998); assay: as above
# Zinc finger protein 786 = molecular target: T1, Zinc finger protein 786 (UniProt Q8N393); assay: cross-link between two proteins; cross-linking mass spectrometry
# T1 sequence: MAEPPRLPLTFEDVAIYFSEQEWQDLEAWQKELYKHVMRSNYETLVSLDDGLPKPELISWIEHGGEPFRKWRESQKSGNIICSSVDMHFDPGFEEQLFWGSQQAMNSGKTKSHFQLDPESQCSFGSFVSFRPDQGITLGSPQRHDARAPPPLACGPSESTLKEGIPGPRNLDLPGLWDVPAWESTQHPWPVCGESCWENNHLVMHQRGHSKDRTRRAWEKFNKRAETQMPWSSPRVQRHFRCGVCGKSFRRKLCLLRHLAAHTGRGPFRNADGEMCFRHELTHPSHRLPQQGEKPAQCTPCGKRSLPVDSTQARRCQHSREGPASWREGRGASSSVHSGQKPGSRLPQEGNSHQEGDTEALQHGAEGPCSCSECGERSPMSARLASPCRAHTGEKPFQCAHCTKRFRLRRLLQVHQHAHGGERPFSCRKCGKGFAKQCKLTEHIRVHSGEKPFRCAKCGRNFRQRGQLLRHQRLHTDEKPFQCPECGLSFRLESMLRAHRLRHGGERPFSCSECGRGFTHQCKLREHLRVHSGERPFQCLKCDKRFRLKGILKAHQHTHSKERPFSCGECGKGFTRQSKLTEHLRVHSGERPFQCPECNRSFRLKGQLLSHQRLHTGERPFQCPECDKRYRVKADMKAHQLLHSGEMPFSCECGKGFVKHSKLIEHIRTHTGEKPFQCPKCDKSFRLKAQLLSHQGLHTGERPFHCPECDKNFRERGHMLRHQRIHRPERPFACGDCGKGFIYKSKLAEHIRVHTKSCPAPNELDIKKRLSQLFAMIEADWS
# [3] = molecular target: Inositol 1,4,5-trisphosphate-gated calcium channel ITPR2 (UniProt Q14571); assay: as above
# Actin-related protein 2 = Actin-related protein 2 (UniProt P61160); assay: cross-link between two proteins; co-fractionation; cross-linking mass spectrometry
# [4] = molecular target: Zinc finger protein 28 homolog (UniProt Q8NHY6); assay: cross-link between two proteins; cross-linking mass spectrometry
# [5] = molecular target: Large ribosomal subunit protein eL36 (UniProt Q9Y3U8); assay: cross-linking mass spectrometry
# [6] = molecular target: Ragulator complex protein LAMTOR3 (UniProt Q9UHA4); assay: cross-link between two proteins; cross-linking mass spectrometry
# [7] = molecular target: V-type proton ATPase subunit D (UniProt Q9Y5K8); assay: as above
# [8] = molecular target: Nucleolar and coiled-body phosphoprotein 1 (UniProt Q14978); assay: as above
# [9] = molecular target: Cullin-associated NEDD8-dissociated protein 1 (UniProt Q86VP6); assay: co-fractionation; co-fractionation; cross-linking mass spectrometry
# [10] = molecular target: Actin-related protein 2/3 complex subunit 1A (UniProt Q92747); assay: cross-link between two proteins; co-fractionation; cross-linking mass spectrometry
# [11] = molecular target: Synaptonemal complex protein 2-like (UniProt Q5T4T6); assay: cross-link between two proteins; cross-linking mass spectrometry
# [12] = molecular target: Vacuolar protein sorting-associated protein 35 (UniProt Q96QK1); assay: cross-link between two proteins; co-fractionation; cross-linking mass spectrometry
# [13] = molecular target: Putative ribosomal protein eS10-like (UniProt Q9NQ39); assay: cross-link between two proteins; cross-linking mass spectrometry
# [14] = molecular target: Enhancer of rudimentary homolog (UniProt P84090); assay: cross-link between two proteins; affinity purification or IP with mass spectrometry; cross-linking mass spectrometry
# Obscurin = Obscurin (UniProt Q5VST9); assay: cross-linking mass spectrometry
# Sequence of V-type proton ATPase catalytic subunit A, P38606 (P38606 whole entry): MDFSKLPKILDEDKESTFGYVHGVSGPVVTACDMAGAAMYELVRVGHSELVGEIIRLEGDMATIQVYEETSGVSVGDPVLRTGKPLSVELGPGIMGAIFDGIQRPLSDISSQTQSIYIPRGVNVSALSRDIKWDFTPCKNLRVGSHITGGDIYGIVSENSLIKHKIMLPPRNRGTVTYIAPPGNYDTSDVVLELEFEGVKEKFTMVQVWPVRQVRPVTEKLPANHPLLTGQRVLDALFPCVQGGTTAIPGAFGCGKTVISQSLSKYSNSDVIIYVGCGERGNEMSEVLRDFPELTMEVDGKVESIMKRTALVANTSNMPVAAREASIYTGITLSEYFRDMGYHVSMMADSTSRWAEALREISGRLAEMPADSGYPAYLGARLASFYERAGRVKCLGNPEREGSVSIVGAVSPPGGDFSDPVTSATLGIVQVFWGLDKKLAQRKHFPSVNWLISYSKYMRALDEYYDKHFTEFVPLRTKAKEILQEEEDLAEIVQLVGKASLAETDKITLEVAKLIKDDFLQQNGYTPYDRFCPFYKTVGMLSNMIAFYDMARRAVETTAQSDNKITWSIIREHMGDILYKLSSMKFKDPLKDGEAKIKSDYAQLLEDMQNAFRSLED
# Sequence of Ragulator complex protein LAMTOR3 (Q9UHA4 whole entry, one chain of several): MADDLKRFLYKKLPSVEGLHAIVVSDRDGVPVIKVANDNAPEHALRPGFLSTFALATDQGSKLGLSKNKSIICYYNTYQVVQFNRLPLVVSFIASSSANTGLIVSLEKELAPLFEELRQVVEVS
# Sequence of Cullin-associated NEDD8-dissociated protein 1 (Q86VP6 whole entry): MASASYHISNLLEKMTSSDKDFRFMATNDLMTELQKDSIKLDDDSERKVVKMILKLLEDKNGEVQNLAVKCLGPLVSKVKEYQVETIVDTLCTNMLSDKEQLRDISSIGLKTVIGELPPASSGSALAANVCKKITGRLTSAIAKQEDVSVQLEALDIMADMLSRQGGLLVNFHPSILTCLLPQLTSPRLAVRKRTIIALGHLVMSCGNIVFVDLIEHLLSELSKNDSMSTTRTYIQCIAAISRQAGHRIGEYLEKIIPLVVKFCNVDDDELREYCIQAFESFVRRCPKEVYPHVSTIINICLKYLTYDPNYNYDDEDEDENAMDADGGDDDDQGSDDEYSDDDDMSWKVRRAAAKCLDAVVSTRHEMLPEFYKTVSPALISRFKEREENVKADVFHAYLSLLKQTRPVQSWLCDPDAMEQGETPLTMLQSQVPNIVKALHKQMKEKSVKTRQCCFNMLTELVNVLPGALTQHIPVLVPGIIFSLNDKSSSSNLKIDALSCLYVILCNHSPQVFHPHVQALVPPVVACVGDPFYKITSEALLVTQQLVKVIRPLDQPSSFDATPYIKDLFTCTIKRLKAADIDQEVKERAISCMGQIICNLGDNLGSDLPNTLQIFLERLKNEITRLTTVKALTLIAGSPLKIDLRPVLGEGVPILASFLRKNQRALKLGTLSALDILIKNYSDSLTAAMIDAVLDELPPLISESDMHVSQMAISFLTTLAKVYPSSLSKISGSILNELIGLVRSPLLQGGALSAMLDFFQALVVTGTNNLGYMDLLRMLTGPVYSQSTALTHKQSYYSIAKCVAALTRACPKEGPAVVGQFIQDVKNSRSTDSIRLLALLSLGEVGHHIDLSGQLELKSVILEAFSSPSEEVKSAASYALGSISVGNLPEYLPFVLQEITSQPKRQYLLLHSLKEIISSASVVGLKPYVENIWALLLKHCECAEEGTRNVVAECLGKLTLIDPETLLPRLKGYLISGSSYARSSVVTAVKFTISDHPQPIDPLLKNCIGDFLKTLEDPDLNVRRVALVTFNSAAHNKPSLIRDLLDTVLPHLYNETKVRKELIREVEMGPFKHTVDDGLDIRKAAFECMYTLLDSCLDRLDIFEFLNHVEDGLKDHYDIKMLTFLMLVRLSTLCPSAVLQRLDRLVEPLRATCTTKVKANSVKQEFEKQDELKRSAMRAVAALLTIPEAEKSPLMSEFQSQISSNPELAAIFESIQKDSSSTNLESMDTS
# Sequence of Ragulator complex protein LAMTOR1, Q6IAA8 (Q6IAA8 whole entry, one chain of several): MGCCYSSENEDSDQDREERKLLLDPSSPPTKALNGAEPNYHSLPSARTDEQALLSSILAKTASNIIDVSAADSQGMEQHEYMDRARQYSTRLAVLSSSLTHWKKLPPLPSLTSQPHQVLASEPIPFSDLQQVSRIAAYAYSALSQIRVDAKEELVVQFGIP
# Sequence of V-type proton ATPase subunit D (Q9Y5K8 whole entry): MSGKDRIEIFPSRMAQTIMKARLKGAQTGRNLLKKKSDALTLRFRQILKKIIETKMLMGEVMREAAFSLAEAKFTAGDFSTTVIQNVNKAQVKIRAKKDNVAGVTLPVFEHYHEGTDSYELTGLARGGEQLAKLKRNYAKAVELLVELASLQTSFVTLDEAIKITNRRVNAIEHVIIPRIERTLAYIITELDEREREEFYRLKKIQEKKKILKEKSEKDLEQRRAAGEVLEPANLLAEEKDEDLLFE
# Sequence of Histone H1.4, P10412 (P10412 whole entry): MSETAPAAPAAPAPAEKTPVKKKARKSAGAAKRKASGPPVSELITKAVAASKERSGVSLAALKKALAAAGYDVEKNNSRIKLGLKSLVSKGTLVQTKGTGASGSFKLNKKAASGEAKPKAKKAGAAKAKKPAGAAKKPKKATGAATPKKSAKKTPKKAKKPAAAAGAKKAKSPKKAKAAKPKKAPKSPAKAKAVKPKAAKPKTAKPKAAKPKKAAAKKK
# Sequence of Cullin-1, Q13616 (Q13616 whole entry): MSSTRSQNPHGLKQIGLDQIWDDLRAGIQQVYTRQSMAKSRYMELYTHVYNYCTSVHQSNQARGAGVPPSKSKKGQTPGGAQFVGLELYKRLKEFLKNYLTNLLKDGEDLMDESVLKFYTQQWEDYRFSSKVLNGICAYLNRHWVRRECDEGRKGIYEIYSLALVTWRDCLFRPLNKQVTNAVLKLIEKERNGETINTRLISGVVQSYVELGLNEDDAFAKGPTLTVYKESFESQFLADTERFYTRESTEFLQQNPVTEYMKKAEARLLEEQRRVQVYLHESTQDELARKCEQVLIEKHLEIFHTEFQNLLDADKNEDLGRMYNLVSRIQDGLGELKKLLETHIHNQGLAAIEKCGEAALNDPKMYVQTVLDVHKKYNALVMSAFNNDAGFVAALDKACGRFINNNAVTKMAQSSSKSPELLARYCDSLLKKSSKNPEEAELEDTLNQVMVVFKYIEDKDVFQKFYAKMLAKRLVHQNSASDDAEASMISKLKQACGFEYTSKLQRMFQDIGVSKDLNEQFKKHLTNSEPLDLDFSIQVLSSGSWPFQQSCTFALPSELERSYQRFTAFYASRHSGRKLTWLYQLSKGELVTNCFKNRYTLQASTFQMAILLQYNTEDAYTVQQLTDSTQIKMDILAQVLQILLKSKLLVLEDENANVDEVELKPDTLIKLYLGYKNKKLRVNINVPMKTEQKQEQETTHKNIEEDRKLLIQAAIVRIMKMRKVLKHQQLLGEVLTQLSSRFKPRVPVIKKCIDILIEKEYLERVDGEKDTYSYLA
substance,measurement,setting,value
"Actin-related protein 2/3 complex subunit 2, O15144",listed as a hit,[1],yes
same,listed as a hit,[2],yes
"Histone H1.4, P10412",listed as a hit,Zinc finger protein 786,yes
"Large ribosomal subunit protein uL29, P42766",listed as a hit,[3],yes
"Actin-related protein 2/3 complex subunit 5, O15511",listed as a hit,Actin-related protein 2,yes
"Large ribosomal subunit protein uL1, P62906",listed as a hit,[4],yes
"Small ribosomal subunit protein uS17, P62280",listed as a hit,[5],yes
"Ragulator complex protein LAMTOR1, Q6IAA8",listed as a hit,[6],yes
"V-type proton ATPase catalytic subunit A, P38606",listed as a hit,[7],yes
"Small ribosomal subunit protein eS7, P62081",listed as a hit,[8],yes
"Cullin-1, Q13616",listed as a hit,[9],yes
"Actin-related protein 3, P61158",listed as a hit,[10],yes
"Large ribosomal subunit protein uL5, P62913",listed as a hit,[11],yes
"Vacuolar protein sorting-associated protein 26A, O75436",listed as a hit,[12],yes
"Small ribosomal subunit protein eS10, P46783",listed as a hit,[13],yes
"DNA-directed RNA polymerase II subunit RPB1, P24928",listed as a hit,[14],yes
"Large ribosomal subunit protein eL8, P62424",listed as a hit,Obscurin,yes

# — article doi:10.1101/2025.02.07.636106
